Test results: the supplement of paper PMC6853941

The compounds below were run on MCF10A (assay: perturbation Mahalanobis distance of morphological profile vs DMSO controls (Mahalanobis distance (SD units)); higher = stronger morphological change, active = 7 or more). Conditions: screen batch: Batch2_Mahalanobis_Distance; 72 h.
Procedure: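 MCF10A cells were seeded onto drugs dispensed acoustically into 384-well plates, using one dose per drug chosen from its human peak plasma concentration, and incubated for 72 h at 37 °C. Cells were stained for DNA, tubulin and mitochondria and imaged; 78 CellProfiler features were extracted, plate-normalised and compared with DMSO wells.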

| Compound | perturbation Mahalanobis distance |
| --- | --- |
| COc1cc(C(=O)NS(=O)(=O)c2ccccc2C)ccc1Cc1cn(C)c2ccc(NC(=O)OC3CCCC3)cc12 [Zafirlukast] (0.26 µM) | 1.99 (inactive) |
| Nc1nc(N)c2nc(-c3ccccc3)c(N)nc2n1 [Triamterene] (2 µM) | 4.38 (inactive) |
| NC(N)=NCC1COC2(CCCCC2)O1 (stereo unspecified) [Guanadrel] (140.7 µM) | 2.51 (inactive) |
| NCCc1ccc(O)c(O)c1 [Dopamine] (2.5 µM) | 4.04 (inactive) |
| CCN(CC)C(=O)/C(C#N)=C/c1cc(O)c(O)c([N+](=O)[O-])c1 [Entacapone] (6.6 µM) | 2.48 (inactive) |
| O=C1CCc2ccc(OCCCCN3CCN(c4cccc(Cl)c4Cl)CC3)cc2N1 [Aripiprazole] (3.3 µM) | 2.92 (inactive) |
